This is a sample that favours compounds with a hit; in the whole collection about 1.8% have one here.
PfHsp40 yeast: rescue of yeast from PfHsp40 toxicity, primary screen, S. cerevisiae, ATP luminescence; S. cerevisiae expressing PfHsp40, growth rescue; growth rescue, % at 12.5 µM; 0.68% of 340,000 active; AID 504582, 2011; in the data active = growth rescue above about 28%, passing the limit was not always enough; inconclusive = no clear call, values can overlap the other calls;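 also: yeast W303a lacking pdr1 and pdr3 grown in galactose medium; growth measured after three days at 30 °C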
PrPC surface inh: inhibitors of human cell surface prion protein PrPC, primary screen, cell-based, TR-FRET; Major prion protein (Homo sapiens), P04156; TR-FRET read-out; inhibition, % at 13.8 µM; 0.43% of 370,000 active; AID 720596, 2013; in the data active = inhibition above about 24%; also: 0% = median of the test wells and 100% = reference compound wells
DUSP3 inh: VHR1 phosphatase inhibitors, primary screen, biochemical, absorbance, uHTS; inhibition, % at 13.3 µM; recombinant VHR phosphatase, pNPP absorbance; 0.52% of 290,000 active; in the data active = inhibition above about 50%
Target sequence (P51452 whole entry, looked up): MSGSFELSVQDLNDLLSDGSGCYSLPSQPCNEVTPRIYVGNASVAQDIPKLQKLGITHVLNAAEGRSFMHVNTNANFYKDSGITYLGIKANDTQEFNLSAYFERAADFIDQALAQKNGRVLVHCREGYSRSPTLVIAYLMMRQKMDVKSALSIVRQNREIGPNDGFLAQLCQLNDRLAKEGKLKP
RN4220 kill: growth inhibition of S. aureus RN4220, primary screen, OD600; 16 h; inhibition, % (test concentration not listed); 0.33% of 330,000 active; AID 1259311, 2017; in the data active = inhibition above about 85%;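 also: plate controls were untreated cells for no effect and reference antibiotic for full effect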
ugtP null kill: growth inhibition of ugtP-null S. aureus, primary screen, RN4220 ugtP deletion, OD600; 16 h; growth inhibition, % (test concentration not listed); 0.54% of 330,000 active; in the data active = growth inhibition above about 68%;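 also: plate controls were untreated wells for no effect and antibiotic for full effect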
* = called active by the depositor; ? = inconclusive; · = no result given.

SMILES | PfHsp40 yeast | PrPC surface inh | DUSP3 inh | RN4220 kill | ugtP null kill
CCN(Cc1ccccc1)c1ccc(/C=N/N=C(N)N)cc1 | 2.4 | -0.2 | 2.9 | · | ·
O=C(O)c1ccc2c(c1)C1C=CCC1C(c1cc3c(cc1Br)OCO3)N2 (centres undefined) | 65.3* | 1.0 | 29.6 | 7.7 | 12.5
O=[N+]([O-])c1cc(Br)c(O)c(C=NNc2nnnn2-c2cccc3ccccc23)c1 | · | · | · | 30.3 | 16.9
CSc1nc2c(c(=O)[nH]c(=O)n2C)n1Cc1ccccc1 | -0.7 | 4.3 | 1.3 | 3.2 | 6.2
O=C(Cn1c(=O)oc2ccccc21)Nc1ccc(F)c(F)c1 | 1.0 | -0.9 | 56.9* | 2.5 | -0.1
CCn1cc(C(=O)O)c(=O)c2cc(F)c(N3CCN(C(=S)Nc4ccccc4OC)CC3)cc21 | 1.1 | 3.8 | 13.3 | 99.1* | 99.4*
CC1(C)CC(=O)C(C=Nc2cccnc2N=CC2=C(O)CC(C)(C)CC2=O)=C(O)C1 | · | · | · | 2.5 | 3.2
CC(/C=C/c1ccccc1)=NNC(=O)CSc1ccccn1 | · | · | · | 1.5 | -5.4
Cc1ccccc1OCC(=O)Nc1ccncc1 | -0.3 | 8.6 | 7.9 | 3.1 | 5.4
Cc1cc(=O)oc2c(C)c(OCC(=O)NC3CC(C)(C)NC(C)(C)C3)ccc12 | -0.8 | 4.0 | 1.8 | 4.2 | 6.7
CCN(CC)c1ccc(/C=N/NC(=O)c2cccc(S(=O)(=O)N3CCOCC3)c2)c(O)c1 | 230.9* | 3.6 | 13.4 | · | ·
COc1ccccc1C(=O)N1CCN(S(=O)(=O)c2ccccc2)CC1 | -1.8 | 6.9 | 57.1* | 2.2 | 4.5
CN(Cc1ccccc1F)C(=O)c1ccc(Oc2ccccc2)cc1 | 15.9 | 1.9 | · | 78.3 | 91.3*
CCOC(=O)C1C2COc3ccc(C)cc3C2N2C(=O)CN(Cc3ccccc3)C(=O)[C@@]12C (some centres undefined) | · | · | · | 3.1 | 3.9
C[C@]12C(=O)N(c3ccccc3)C(=O)N1[C@H]1c3ccccc3OC[C@@H]1[C@H]2c1ccccc1 | 98.0* | 8.1 | · | · | ·
COc1ccc(C=CC(=O)c2ccc3ccccc3c2O)cc1CN1CCOCC1 | · | · | · | -2.3 | -2.2
N#Cc1c(-c2ccccc2)nc(SCC(=O)Nc2nnc(C(F)(F)F)s2)[nH]c1=O | -0.5 | 22.6 | 6.9 | 1.1 | -2.6
NC(N)=N/N=C/c1ccc(N(c2ccccc2)c2ccccc2)cc1 | 105.5* | -1.4 | · | · | ·
CC(O)C1NC(=O)C(CCCCN)NC(=O)c2cc([N+](=O)[O-])cc(I)c2OCCC(C(N)=O)NC1=O (centres undefined) | · | · | · | 5.6 | 3.5
COc1cccc(N2CCN(C(=O)c3ccc(CS(=O)Cc4ccccc4Cl)o3)CC2)c1 (centres undefined) | 0.3 | -1.3 | 19.7 | -2.6 | 4.0
O=C(N/N=C/c1sc2ccccc2c1O)c1cccc2ccccc12 | 32.3* | -4.4 | -0.8 | · | ·
CCN1/C(=C/c2sc(-c3ccccc3C)c[n+]2C)Sc2ccccc21 | 312.3* | 14.1 | 3.3 | 100.0* | 100.5*
Cc1ccc(O)c(-c2cc(-c3ccccc3C)[nH]n2)c1 | 321.7* | 4.2 | -0.5 | · | ·
COc1ccc(S(=O)(=O)N(C(=O)c2ccncc2)c2ccc(OC(=O)c3ccncc3)cc2)cc1 | 515.1* | 6.3 | 33.0 | 3.9 | -0.5
O=C(COc1nsnc1N1CCOCC1)NN=Cc1ccccc1O | · | · | · | -1.2 | 6.7
SMILES | PfHsp40 yeast | PrPC surface inh | DUSP3 inh | RN4220 kill | ugtP null kill
C#C[C@]1(O)CCC2C3CCC4=CC(=O)CC[C@]4(C)C3CC[C@@]21C (some centres undefined) | · | · | · | 8.0 | -1.6
C[C@]12CCC(=O)C=C1C(O)CC1C2C(O)C[C@@]2(C)C1CC[C@]2(O)C(=O)CO (some centres undefined) | · | · | · | 8.1 | -1.8
CC(=NNC(=O)C(NC(=O)c1ccccc1)C(C)C)c1ccccc1 (centres undefined) | · | · | · | 1.1 | -1.9
CC(C)(O)CCCC(C)(O)c1ccc(C(=O)O)cc1O (centres undefined) | 54.9* | -1.4 | 22.0 | 1.4 | 1.4
COC(=O)C1=C(c2ccccc2OCc2ccccc2)CC2CCC1N2C(=O)NCCOc1ccccc1 (centres undefined) | · | · | · | -6.6 | 6.4
CCOC(=O)CC1c2ccc(C(F)(F)F)cc2S(=O)(=O)N1Cc1ccccc1 (centres undefined) | · | · | · | 5.1 | 1.6
Oc1ccc(N=Nc2ccccc2C(F)(F)F)c2cccnc12 | 0.3 | -9.2 | · | 96.5* | 99.2*
NC(=O)CN1CCN(C(=O)Nc2ccccc2)CC1 | 75.8* | -3.4 | 15.1 | 0.2 | -4.3
O=C(CCC1CCCN(C(=O)c2ccccc2Cl)C1)N1CCN(c2ccccn2)CC1 (centres undefined) | 0.6 | 0.7 | 52.3* | 2.1 | -0.1
CC1C=C(C(=O)NCc2nc3ccccc3[nH]2)OC(OCCCCO)C1 (centres undefined) | · | · | · | -4.9 | -4.0
CCN1C(=O)C2C(c3ccc(OC)cc3)N3C(=O)CN(CCOC)C(=O)[C@@]3(C)C2C1=O (some centres undefined) | · | · | · | 3.7 | 1.3
O=C(c1cnc2c(c1)COc1ccc(Cl)cc1-2)c1ccccc1O | 0.9 | -1.9 | 50.4* | 6.6 | 14.4
CC(C)c1oc(=O)cc2c1C(O)C1OC(=O)[C@@]3(C)CC(O)C(O)[C@@]2(C)C13 (some centres undefined) | · | · | · | 1.7 | -7.6
Nc1ccc2c3c(cccc13)-c1ccccc1-2 | 0.4 | 4.5 | · | 70.8 | 85.1*
O=C(NC(=S)Nc1ccc(S(=O)(=O)N2CCCCC2)cc1)c1ccc(Cl)cc1 | 0.4 | 1.6 | -18.5 | -9.9 | 91.0*
C=CCN1C(=O)/C(=C2/Sc3ccccc3N2CCCS(=O)(=O)O)SC1=S | -0.5 | -27.1 | 50.5* | -4.6 | 5.2
CCCN(CCC)c1nc(-c2ccccn2)nc2ccccc12 | 2.1 | 2.8 | -15.2 | 99.1* | 99.6*
CCCCCCCCCC(=O)N1CCN(c2cc3c(cc2F)c(=O)c(C(=O)O)cn3CC)CC1 | -1.8 | 3.2 | 32.2 | -0.9 | 11.5
CCCC(=O)Nc1ccc(S(=O)(=O)N2CCCC2)cc1 | 1.3 | -1.7 | -19.1 | 0.2 | -1.2
O=C(NCCN1CCCCC1)Nc1ccc(Cl)cc1 | 0.3 | -2.8 | 57.0* | 4.4 | 11.8
CC(C)(C)c1ccc(-c2cc(-c3ccccc3O)[nH]n2)cc1 | 33.7* | 3.3 | 20.4 | -6.8 | 61.6
Cc1nn(C)c(C)c1S(=O)(=O)N(CC(=O)N1CCc2ccccc21)c1ccc(C(C)C)cc1 | 0.1 | 6.7 | 50.3* | 5.2 | 16.5
CCOC(=O)NNC(=O)c1[nH]c2ccc(Br)cc2c1-c1ccccc1 | 4.8 | 4.9 | 54.7* | 2.1 | -4.9
O=C(Cc1ccccc1)ON=C1CCCc2ccccc21 | · | · | · | 2.4 | 8.5
CCc1ccc(S(=O)(=O)NN=C(C)c2ccncc2)cc1 | · | · | · | 2.5 | 11.6
CC(=O)Nc1sc(NN=Cc2ccc(C)cc2)nc1-c1ccc(C)cc1 | · | · | · | -8.3 | -3.0
Cc1cc(C)nc(SC2=CS(=O)(=O)c3ccccc32)n1 | 0.4 | -3.2 | 6.5 | 5.9 | -2.5

Screening data: PubChem BioAssay, several laboratories
